{"source": "PubChem BioAssay (NCATS)", "note": "Records with an inconclusive call do not appear. A number with no mark means an inactive call. The call rests on the fitted dose curve; in most records, active means well fitted inhibition curve with a large enough effect; inconclusive means small, poorly fitted or top-dose-only effect; inactive means flat fitted curve, though single readings scatter. On the % scale 0 is the no-effect control and ±100 the full control effect."}
{"biological_target": "Calcium and integrin-binding protein 1 (Homo sapiens) (UniProt Q99828)", "sequence (Q99828 whole entry, looked up)": "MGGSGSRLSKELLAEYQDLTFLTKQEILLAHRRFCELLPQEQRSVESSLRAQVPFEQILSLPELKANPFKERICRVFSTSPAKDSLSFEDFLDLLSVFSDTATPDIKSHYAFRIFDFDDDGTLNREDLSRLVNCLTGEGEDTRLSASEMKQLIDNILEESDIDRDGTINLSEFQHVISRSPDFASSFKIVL", "test": "Primary qHTS for Identification of Calcium Integrin Binding Protein 1 (CIB1) Competitor (AID 1508620); further: top concentration of the series differs between compounds", "details": "CIB1-GST / FITC-alphaIIb peptide fluorescence polarization; series mostly up to 114 µM; activity change, negative = inhibition: at the top concentration", "procedure,_shortened": "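Fluorescence polarization competition: GST-tagged CIB1 (1 uM final) preincubated with compound 15 min at room temperature, then FITC-labelled alphaIIb peptide (100 nM final) added. After 15 min at room temperature, polarization read at Ex 480/Em 540.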", "units": {"activity change, negative = inhibition": "%"}}
{"smiles": "O=C(OC/C=C/CSc1nnc(-c2cccc3ccccc23)o1)c1ccc(F)cc1", "activity change, negative = inhibition": -1.61}
{"smiles": "O=C1CCc2cc(S(=O)(=O)Nc3ccccn3)ccc2N1", "activity change, negative = inhibition": 1.63}
{"smiles": "NC(=O)C1CCN(c2nc(-c3cccc(N)c3)cs2)CC1", "activity change, negative = inhibition": 2.57}
{"smiles": "O=C(OCC#CCSc1nnc(-c2cccc3ccccc23)s1)c1cccs1", "activity change, negative = inhibition": -10.7}
{"smiles": "c1nc(NCCCN2CCOCC2)c2cc(-c3ccc4c(c3)OCO4)ccc2n1", "activity change, negative = inhibition": -3.8}
